Screening data: PubChem BioAssay, Sanford-Burnham Center for Chemical Genomics
TROY NFkB inh: inhibitors of TROY-dependent NF-kB signaling; Q293 LMP1-TROYcd NF-kB luciferase reporter, 4 h; inhibition, % at 10 µM; 360,000 tested, 0.98% active; AID 1347056;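 active = compounds whose plate-normalised and pattern-corrected inhibition of the luciferase reporter signal at the single screening dose is 50% or more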
HIF-2a block: inhibitors of HIF-2a. 786-0 RCC cells HIF-2a reporter, luciferase luminescence, overnight. inhibition, % at 18.8 µM. 360,000 tested, 0.72% active. AID 624352;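 active = inhibition of the luminescence signal of 40% or more relative to plate controls, in a single-dose primary screen at 18.75 µM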
Peg3 promoter: inhibitors of Peg3 promoter; 360,000 tested, 1.7% active; inhibition, % at 20 µM; HeLa PEG-Prom luciferase reporter, luminescence, overnight;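 active = inhibition of at least 50% at 20 µM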
CF NFkB block: cystic fibrosis NF-kB activation inhibition; inhibition, % at 5 µM; 360,000 tested, 0.86% active; KKLEB NF-kB-GFP reporter, PAF-induced, GFP fluorescence overnight; AID 588850;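 active = at least 50% inhibition at 5 µM, scaled per plate between neutral and stimulator controls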;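 note: PAF is a Pseudomonas aeruginosa culture filtrate used as stimulus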
TWEAK-Fn14 inh: TWEAK-Fn14 signaling inhibition; TWEAK-stimulated Fn14 reporter cells, luciferase luminescence, 8 h; AID 1159606; inhibition, % at 10 µM; 360,000 tested, 2% active; in the data active = inhibition above about 50%
KKLEB cytotox: CF airway cell cytotoxicity counter-screen; KKLEB CF airway cells viability, ATPlite luminescence, overnight; hits give low values; cells stimulated with P. aeruginosa culture filtrate; activity change (cytotoxicity), % at 5 µM; AID 602141; 360,000 tested, 0.36% active;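 active = corrected activity change at or below -50% at 5 µM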
Of the large screens only hits and unclear results are named; the others gave an inactive call. A selection: hits, their analogues and other compounds. The true share with any hit is near 4%.

O=C(Nc1ccccc1C(=O)O)c1cccc(NC(=O)c2ccccc2Cl)c1	none
COc1ccc(-c2ccc(C(=O)Nc3cccc(F)c3)c3occc23)c(C)c1	TROY NFkB inh 58.4
COc1ccc(C(=O)SC2=NCCS2)cc1	TWEAK-Fn14 inh 53.6
NC(CCc1ccccc1)c1csc(NC(=O)Nc2cccc(C(F)(F)F)c2)n1 (stereo not given)	Peg3 promoter 95
COCCn1c(SCC(=O)Nc2cccnc2Cl)nc2cc(Cl)ccc2c1=O	none
CCC(=O)Nc1nc(C)c(-c2csc(Nc3ccc(C(=O)O)cc3)n2)s1	none
Cc1nc2c(C(=O)NCCC(C)C)c[nH]n2c(=O)c1Cc1ccccc1F	TROY NFkB inh 68.6
Cc1ccc(OCCCCN2CCC(C)CC2)c(Br)c1	none
CCOc1ccc(S(=O)(=O)Nc2cccc(C(=O)NCCCn3ccnc3)c2)cc1	none
CC[C@H](C)[C@@H](C(=O)NCCCCCCCCCCC(=O)N1CCNCC1)n1cc(CCCCCN)nn1	none
COc1ccc(Cc2nnc(NC(=O)CS(=O)(=O)c3ccccc3)s2)cc1OC	none
Cc1ccc(S(=O)(=O)N[C@@H](Cc2ccccc2)C(=O)CCl)cc1	Peg3 promoter 101.2, CF NFkB block 72.1, TWEAK-Fn14 inh 65.8
O=C(CSc1nc2ccccc2o1)N/N=C/c1ccccc1	none
Cc1ccc(-c2ccc(CCC(=O)O)n2NC(=O)c2ccco2)cc1	TWEAK-Fn14 inh 77.0 (no result: TROY NFkB inh)
CC(C)c1nc(SCc2c(F)cccc2Cl)c2c(=O)n(C)c(=O)n(C)c2n1	Peg3 promoter 62.8
Oc1ccccc1-c1cc(-c2ccccc2)no1	none
CCCCOc1ccc(C(=O)NCC(=O)N2CC(C)CC(C)C2)cc1 (stereo not given)	none
CCCCC[C@@H](/C=C/C1C(=O)C=C[C@H]1C/C=C\CCCC(=O)O)OC(C)=O (stereo not given in full)	none
Cc1nnc(Sc2cc(NCCO)c([N+](=O)[O-])c3nonc23)s1	none
Cc1cc(Cl)ccc1OCC(=O)NNC(=O)C1CCN(c2ncnc3sc(C)c(C)c23)CC1	TROY NFkB inh 71.7, TWEAK-Fn14 inh 82.2
Cc1ccc(NS(=O)(=O)c2ccc(Cl)c(NC(=S)NC(=O)C3CCCCC3)c2)cc1Cl	TWEAK-Fn14 inh 65
O=C1C=CC(=O)c2c(O)c(N3CCN(CCOCCO)CC3)c(Br)c(O)c21	HIF-2a block 86.7, Peg3 promoter 53.5
O=C(N/N=C/c1cccc(F)c1)c1c(O)c2ccccc2[nH]c1=O	CF NFkB block 64.6, TWEAK-Fn14 inh 58.0, KKLEB cytotox -63.6
COc1ccc(CN2CCC[C@]3(N[C@H](c4ccc(C(F)(F)F)cc4)[C@@H]4C(=O)N(C)C(=O)[C@@H]43)C2=O)cc1	none
COc1ccc(N2C(=O)c3ccccc3NC(=O)C2C(=O)NCC(C)C)cc1 (stereo not given)	none (no result: TROY NFkB inh, Peg3 promoter, CF NFkB block, TWEAK-Fn14 inh, KKLEB cytotox)
Cc1ccc(C(=O)Oc2cc(N)n(S(=O)(=O)c3ccc(C)cc3)n2)cc1	TWEAK-Fn14 inh 68
CCN(CC)c1ccc(/C=c2\sc3nc4ccccc4n3c2=O)c(O)c1	TROY NFkB inh 53.7, TWEAK-Fn14 inh 67.2
O=C(Nc1nc2ccccc2s1)c1c(F)cccc1Cl	none
Cc1ccccc1C(=O)Oc1cc(N)n(S(=O)(=O)c2ccccc2)n1	TWEAK-Fn14 inh 55
COc1ccc(NC(=O)C2=Cc3cccc(OC)c3OC2)cc1	none
CC(C)NC(=O)N(O)C1N(Cc2ccc3c(c2)OCO3)C(=S)SC1(C)C (stereo not given)	TWEAK-Fn14 inh 58.1
CN(C)c1ccc(/C=C/C(=O)c2ccccc2O)cc1	TROY NFkB inh 50.2, TWEAK-Fn14 inh 58.4
Cc1cccc(OCC(O)Cn2c(=N)n(Cc3ccccc3)c3ccccc32)c1 (stereo not given)	none
COc1ccc(N/C=C2\C(=O)CCc3c2oc2cc(Cl)c(O)c(Cl)c32)cc1	TROY NFkB inh 55.1
CSc1nc(N)nc(SCC(=O)Nc2ccc(Cl)cc2)c1C#N	none
Cc1c(C(=O)Nc2ccc3c(c2)OCCO3)sc2ncnc(N3CCCCC3C)c12 (stereo not given)	TWEAK-Fn14 inh 52.7
CCOC(=O)c1nn(-c2ccc3c(c2)CCN3C(C)=O)cc1O	TWEAK-Fn14 inh 65.3
COc1ccc(-n2nc3c(N4CCC(C(=O)NCCc5ccccc5C)CC4)nnc(C)c3c2C)cc1	Peg3 promoter 103
CC(C)(C)OC(=O)C[C@H]1C/C=C\C[C@@H](CC(=O)NCCO)C(=O)N[C@H](C(C)(C)C)COC1=O	none
Cc1ccc(-c2nsc3c(N4CCC(C(N)=O)CC4)ncnc23)cc1	TWEAK-Fn14 inh 59.5
CCC(=O)NC(c1cccc([N+](=O)[O-])c1)c1c(OC(C)=O)ccc2ccccc12 (stereo not given)	none
N#CC(C#N)=C(Nc1ccc(F)cc1)SCc1cccc(Br)c1	CF NFkB block 51.3
O=C(CN1C(=O)NC2(CCCCCC2)C1=O)c1cccs1	none
Nc1ccc(C(=O)Nc2nc3ccccc3s2)cc1	TWEAK-Fn14 inh 62
O=c1c2ccccc2nc(/C=C/c2ccc(O)cc2)n1CCc1ccccc1	TWEAK-Fn14 inh 66
COc1ccc(C(=O)N2CCN(c3ncnc4c(-c5ccccc5)nsc34)CC2)cc1	none
COc1ccc(N(C)S(=O)(=O)c2cccc(C(=O)Nc3nc4ccccc4[nH]3)c2)cc1	none
O=C(/C=C/c1ccccc1)Nc1scc(-c2ccccc2)c1C(=O)O	TWEAK-Fn14 inh 51.9
C=CCN1c2ccccc2[C@]23C[C@@H](C(=O)OC)N(C(=O)OCC)C2=NC(C(=O)OC)=C(C(=O)OC)[C@H]13	none
CC(=O)Nc1nc(C)c(-c2csc(Nc3cccc([N+](=O)[O-])c3)n2)s1	CF NFkB block 85.5, TWEAK-Fn14 inh 59.1
O=S(=O)(Nc1ccccc1)c1cccc2nsnc12	none
Cc1cccc(N2CCN(C(=O)c3ccc4nc(-c5ccco5)c(-c5ccco5)nc4c3)CC2C)c1 (stereo not given)	Peg3 promoter 62.9
CC(=O)N1CCC(C(=O)Nc2ccc(S(=O)(=O)NCCc3ccccc3)cc2)CC1	none
CCOC(=O)c1cccc(NC(=O)/C=C/c2ccc([N+](=O)[O-])cc2)c1	TROY NFkB inh 57, TWEAK-Fn14 inh 79
CCc1ccc(-c2nc(-c3ccncc3)no2)cc1	TWEAK-Fn14 inh 75.9
